Screening data (PubChem BioAssay)
Rows were chosen to be rich in hits. Some 7.3% of all compounds tested hit in one or more screens of this group.
KinaseGlo FLuc – blocks Kinase-Glo luciferase, a counter-screen artifact; Q27757; Kinase-Glo luciferase, ATP luminescence, 8 min; Potency, µM (top dose mostly 38.3 µM), for inactives: top-dose activity change, negative = inhibition, usual class: inhibitors; actives 0.28% (n = 200,000); further: on the % scale 0 is the no-effect control and ±100 the full control effect; nearly all actives have a fitted effect of over 60% in size
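Inhibition of Kinase-Glo luciferase light generation was assessed at 10 uM ATP in pH 7.2 imidazole buffer, with luminescence measured after eight minutes at ambient temperature.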
NPC1 prom act – activators of NPC1 promoter; AID 485313; Huh7 NPC1 promoter luciferase reporter, 24 h; actives 2.4% (n = 320,000); Potency, µM (top dose mostly 9.22 µM), for the others: at the highest dose activation, usual class: activators; further: % of control where 0% means no effect; nearly all actives have a fitted effect of over 60% in size
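Huh7 reporter cells (NPC1 promoter driving luciferase) are dosed with compound for 24 h at 37 °C, 5% CO2; luciferase detection reagent is then added and luminescence measured after 10 min at ambient temperature.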
SMN2 splice enh – increases expression of the SMN2 splice variant; AID 1458; Potency, µM (top dose mostly 46.1 µM), for the others: top-dose activity change, positive = activation, actives largely listed as activators; actives 2.8% (n = 210,000); HEK293 SMN2-luciferase splicing reporter, luminescence, 30-36 h; further: % of control where 0% means no effect; nearly all actives have a fitted effect of over 55% in size
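HEK293 cells carry an SMN2 […]–luciferase reporter in which exon 7 inclusion puts luciferase in frame. Cells were plated 10-12 h before compound addition, then incubated 30-36 h at 37C. ONE-Glo luminescence was read; sodium butyrate at 4.5 mM final served as control.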
Rab9 promoter act – Rab9 promoter activation; Huh7 Rab9 promoter-luciferase reporter, luminescence, 24 h; Potency, µM (top dose mostly 9.22 µM), for the others: at the highest dose activation, negative = inhibition, actives largely listed as activators; actives 2.8% (n = 320,000); AID 485297; further: % of control where 0% means no effect; nearly all actives have a fitted effect of over 60% in size
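Steps: seed 1500 Huh7 Rab9-luc cells per well, rest 2 h at 37 °C; add compound in DMSO; incubate 24 h; add luciferase reagent, 10 min ambient; read luminescence.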
FLuc counter – counter-screen for miR-21 project: firefly luciferase inhibitors or activators. Potency, µM (titrated, usually from 57.5 µM), for the others: at the highest dose activity change, negative = inhibition, usual class: inhibitors. purified FLuc, Km substrates, luminescence inhibition. actives 6.9% (n = 360,000). P08659. AID 588342;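 further: plate controls were vehicle for no effect and reference inhibitor for full effect; nearly all actives have a fitted effect of over 55% in size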
Target sequence (P08659 whole entry, looked up): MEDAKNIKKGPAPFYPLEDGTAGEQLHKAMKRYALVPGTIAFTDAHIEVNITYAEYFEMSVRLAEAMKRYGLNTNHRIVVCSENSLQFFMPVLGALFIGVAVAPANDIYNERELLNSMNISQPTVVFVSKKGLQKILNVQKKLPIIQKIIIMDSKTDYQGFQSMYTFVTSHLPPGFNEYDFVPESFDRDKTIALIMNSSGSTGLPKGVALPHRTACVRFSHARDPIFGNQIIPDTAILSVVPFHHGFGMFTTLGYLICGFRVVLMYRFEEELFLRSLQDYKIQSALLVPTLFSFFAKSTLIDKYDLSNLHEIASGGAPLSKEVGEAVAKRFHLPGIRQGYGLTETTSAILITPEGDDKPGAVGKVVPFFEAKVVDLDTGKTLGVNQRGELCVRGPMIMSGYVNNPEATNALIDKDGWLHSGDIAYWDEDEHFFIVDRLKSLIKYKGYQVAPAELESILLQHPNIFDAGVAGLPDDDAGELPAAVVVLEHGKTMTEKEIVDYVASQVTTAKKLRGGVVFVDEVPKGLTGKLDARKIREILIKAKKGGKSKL
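Biochemical qHTS of compounds, final roughly 60 µM downward over six points, against 10 nM purified firefly luciferase using Km concentrations of substrates (10 uM D-luciferin, 10 uM ATP) in Tris acetate pH 7.5 buffer; luminescence output.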
Starred values were filed as active, the others as inactive; ? = inconclusive; · = not tested or not shown; [ ] = another dose, or the depositor's remark. The call rests on the fitted dose curve; in most records, active means well fitted curve in the direction sought with a large enough effect; inconclusive means small, poorly fitted or top-dose-only effect, or another doubt; inactive means no such curve, though single readings can be large; an effect the other way counts as inactive or inconclusive. Potency means the concentration at half of the fitted maximal effect.

SMILES	KinaseGlo FLuc	NPC1 prom act	SMN2 splice enh	Rab9 promoter act	FLuc counter
Cc1ccc(C(=O)COC(=O)Cc2ccccc2)cc1	·	2%	·	0%	0.95µM*
CCNCC(O)c1cccc(O)c1 (stereo unspecified)	·	-3%	·	-7%	8%
O=C(C1CCN(c2nc3ccc(Br)cc3s2)CC1)N1CCC2(CC1)OCCO2	-3%	-2%	-77%	-12%	13µM*
CN(C)C(=O)Oc1ccc(-c2cn3cc(C(F)(F)F)ccc3n2)cc1	-2%	?	?	-16%	3µM*
Cc1ccc(Cl)cc1N1CCN(C(=O)C2CCCN(S(=O)(=O)c3ccc(Br)s3)C2)CC1 (stereo unspecified)	·	·	-32%	·	1%
C[C@H](CN(C)C)C(C#N)(c1ccccc1)c1ccccc1	-1%[7.66 µM]	·	-7%[9.22 µM]	·	·
NCCc1c[nH]c2ccc(OC(=O)C(=O)O)cc12	-9%[7.66 µM]	·	-30%[9.22 µM]	·	·
O=C(C1CCCN(c2nnc(-n3cccc3)s2)C1)N1CCC2(CC1)OCCO2 (stereo unspecified)	2%	-1%	18%	-1%	-8%
COc1ccc(C(=O)Nc2cc(Cl)ccc2C(=O)O)cc1	·	13%	·	16%	15µM*
COc1ccc(CCNC(=O)c2ccc3c(c2)N=C(C)c2cc(C)ccc2S3)cc1OC	·	·	-31%	·	-10%
CCc1ccc2nc(N3CCC(C(=O)N4CCC5(CC4)OCCO5)CC3)sc2c1	2%	0%	-83%	12%	9.5µM*
Clc1ccc2sc(C3CCNCC3)nc2c1	·	?	·	?	24µM*
O=C(Cc1cccc(C(F)(F)F)c1)N1CCN(CC(=O)N2CCCC2)CC1	·	4%	·	-1%	1%
O=C(O)CCn1cc(C=C2C(=O)NC(=S)NC2=O)c(-c2cc3ccccc3oc2=O)n1	-8%	2%	-25%	12%	17µM*
C[C@]1(O)CC[C@H]2[C@@H]3[C@@H](O)CC4=CC(=O)CC[C@@]4(C)[C@H]3CC[C@]21C	-1%[7.66 µM]	·	-12%[9.22 µM]	·	·
O=C(O)C[C@H]1OCC=C2CN3CC[C@@]45C6=CC(=O)C(=O)C([N+](=O)[O-])=C6N[C@H]4[C@H]1[C@H]2C[C@@H]35	-2%[7.66 µM]	·	-15%[9.22 µM]	·	·
O=C1NC(=O)C(=Cc2ccc(N3CCN(C(=O)c4ccccc4)CC3)c([N+](=O)[O-])c2)C(=O)N1	·	0%	·	2%	21µM*
CCOc1ccc2nc(N3CCC(C(=O)N4CCC5(CC4)OCCO5)CC3)sc2c1	-2%	?	·	?	15µM*
CCOc1ccc2nc(N=Nc3c(O)[nH]c(=S)[nH]c3=O)sc2c1	-8%	-4%	3%	-1%	19µM*
Cc1ccc(-c2nc(N3CCOCC3)s[n+]2-c2ccccc2)cc1	-2%	8%	22%	24%	9.5µM*
CCCOC1CCCN(C(=O)CCc2nnc(Cc3cccc(C)c3)o2)C1 (stereo unspecified)	-3%	?	·	2.8µM*	21µM*
CCc1ccc(C(=O)NCc2ccc(Cl)cc2Cl)cc1	-3%	-2%	16%	2%	?
COc1cc(/C=C(/C)[N+](=O)[O-])ccc1OCc1ccccc1Cl	1%	-8%	-103%	-52%	13µM*
O=C1NC(=O)C(=Cc2ccc(Oc3ccc([N+](=O)[O-])cc3)cc2)C(=O)N1	-2%	-3%	-1%	-1%	-1%
CN(C)C(=O)Oc1ccc(-c2cn3cc(Cl)ccc3n2)cc1	14µM*	0.71µM*	8.9µM*	0.4µM*	0.95µM*
SMILES	KinaseGlo FLuc	NPC1 prom act	SMN2 splice enh	Rab9 promoter act	FLuc counter
Cc1ccc(S(=O)(=O)NCC2CCC(C(=O)N3CCC4(CC3)OCCO4)CC2)cc1 (stereo unspecified)	-1%	14%	-16%	-2%	2%
O=C(CSc1ccccc1)N1CCC2(CC1)OCCO2	-1%	?	13µM*	?	?
C=C(Cl)Cl	·	·	-4%	·	·
CC(=O)OCC[N+](C)(C)C	-2%	0%	-21%	-35%	3%
COc1ccc2nc(N3CCN(C(=O)CS(=O)(=O)c4ccc(C)cc4)CC3)sc2c1	·	·	·	·	4.8µM*
C[C@H](c1ccccc1)N1CCN([C@@H](C)c2ccccc2)CC1	-6%[7.66 µM]	·	-9%[9.22 µM]	·	·
COc1cc(C=C2C(=O)NC(=O)NC2=O)ccc1OCc1ccc([N+](=O)[O-])cc1	-5%	-7%	?	0%	9.5µM*
Cc1cccc(OCCn2c(=O)oc3ccc(C)cc32)c1	-18%	18%	·	?	19µM*
O=C1NC(=S)N(Cc2ccco2)C(=O)/C1=C\c1cccs1	5%	-4%	-18%	-8%	17µM*
O=C1COc2ccc(C(=O)COC(=O)Cc3ccccc3)cc2N1	·	1%	·	-2%	7%
O=C(c1cc2c(s1)-c1ccccc1OC2)N1CCC2(CC1)OCCO2	-5%	?	5.6µM*	0.89µM*	6.7µM*
Cc1ccc(-c2nc3ccc(Cl)cc3n2OC(=O)N(C)C)cc1	-4%	3.2µM*	-15%	3.2µM*	?
Cc1cccc(N2C(=O)NC(=O)/C(=C/c3ccc(-c4ccc(C(=O)O)c(Cl)c4)o3)C2=O)c1	2%	-6%	13%	-2%	6µM*
CC(C)c1ccc(C(O)(C(=O)O)c2ccc(C(C)C)cc2)cc1	0%[7.66 µM]	·	-10%[9.22 µM]	·	·
C=C[C@@H]1CN2CC[C@H]1CC2[C@H](O)c1ccnc2ccccc12 (stereo partly specified)	2%[7.66 µM]	·	-7%[9.22 µM]	·	·
C/C=C(/C)C(=O)O[C@H]1C(C)=C2C([C@@H]1OC(=O)CCCCCCC)[C@@](C)(OC(C)=O)C[C@@H](OC(=O)CCC)[C@@]1(O)[C@H]2OC(=O)[C@@]1(C)O (stereo partly specified)	-1%	·	-115%	·	·
O=C(Cc1ccccc1)OCC(=O)c1ccccc1	·	-4%	·	0%	6.7µM*
Cc1ccc(Cn2cc(C=O)c(-c3ccc(C)cc3)n2)cc1	2%	25%	?	?	17µM*
COc1ccc(CCN2CCCC(CN(C)C(=O)c3cc(C)oc3C)C2)cc1 (stereo unspecified)	·	2.5µM*	·	2.2µM*	13µM*
Cc1ccc(CSc2ncccc2C(=O)O)cc1	-4%	-1%	?	1%	17µM*
N#CCCn1cc(C=C2C(=O)NC(=O)NC2=O)c(-c2ccccc2)n1	-6%	-1%	-1%	-1%	?
CN(C)c1ccc(N(C)C)cc1	·	·	-9%	·	·
COc1cccc(N2C(=O)NC(=O)/C(=C/c3ccc4c(c3)Cc3ccccc3-4)C2=O)c1	-1%	1%	-16%	-3%	21µM*
CC(C)Oc1ccc(CNC(=O)Oc2ccccc2)cc1	·	3.5µM*	·	3.2µM*	6.7µM*
O=C1NC(=O)N(c2ccc3c(c2)OCO3)C(=O)/C1=C\c1ccsc1	·	-4%	·	2%	24µM*
SMILES	KinaseGlo FLuc	NPC1 prom act	SMN2 splice enh	Rab9 promoter act	FLuc counter
C#CCO	·	·	-4%	·	·
CC1=NN(c2ccccc2)C(=O)[C@@H]1N=Nc1ccc([As](=O)(O)O)c(O)c1	-3%[7.66 µM]	·	7%[9.22 µM]	·	·
C[C@@](Br)(C(=O)O)[C@H](Br)C(=O)O	-3%[7.66 µM]	·	-12%[9.22 µM]	·	·
Cc1cccc(OCCCn2c(=O)oc3ccccc32)c1	-2%	-2%	19%	18%	?
COc1cccc(C(=O)C2CCCN(Cc3ccc(F)cc3)C2)c1 (stereo unspecified)	·	-1%	·	-11%	8%
COc1cc(/C=C/[N+](=O)[O-])ccc1O	-1%	-6%	?	1%	?
